This excerpt belongs to a sample that is enriched for hits.
mcGAS RapidFire = inhibitors of Mus musculus cyclic GMP-AMP synthase, initial high-throughput assay, cell-free, RapidFire MS | Q8C6L5 | recombinant mouse cGAS, cGAMP by RapidFire MS | inhibition, % at 12.5 µM | actives 0.18% (n = 130,000);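 active = inhibition of cGAS enzyme activity at or above 60%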;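 note: enzyme stimulated by 45 bp dsDNA with ATP and GTP substrates; cGAMP share of summed cGAMP plus half ATP and half GTP signals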
Target sequence (Q8C6L5 whole entry, looked up): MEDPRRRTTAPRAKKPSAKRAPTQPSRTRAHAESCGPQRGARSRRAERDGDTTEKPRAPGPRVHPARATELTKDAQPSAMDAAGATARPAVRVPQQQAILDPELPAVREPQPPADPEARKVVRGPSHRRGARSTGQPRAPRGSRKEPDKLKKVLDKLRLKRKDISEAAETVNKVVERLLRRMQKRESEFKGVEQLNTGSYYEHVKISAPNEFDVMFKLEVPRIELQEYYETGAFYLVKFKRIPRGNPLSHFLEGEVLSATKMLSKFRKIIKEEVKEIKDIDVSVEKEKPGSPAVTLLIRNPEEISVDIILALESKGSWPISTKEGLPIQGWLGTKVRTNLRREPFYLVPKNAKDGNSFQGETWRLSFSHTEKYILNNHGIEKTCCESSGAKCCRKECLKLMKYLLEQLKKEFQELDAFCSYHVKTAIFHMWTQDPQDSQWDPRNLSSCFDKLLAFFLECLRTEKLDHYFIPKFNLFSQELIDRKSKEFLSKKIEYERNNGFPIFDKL
Each line names hits and unclear results; the compound was inactive in the other large screens; ! = not confirmed by another sample.

O=C1Nc2ccc(Br)cc2C1=O	none
CSc1c(C#N)c(SCC(=O)c2cc3ccccc3oc2=O)[nH]c(=O)c1C#N	mcGAS RapidFire 94.3
O=c1[nH]c(CN2CCOCC2)nc2scc(-c3ccc(Cl)cc3)c12	none
CC(=O)c1sc(NC(=O)C2CC2C)nc1-c1ccccc1 (stereo not drawn)	none
O=C1Nc2ccc(Br)cc2/C1=c1/sc2n(c1=O)CCN=2	mcGAS RapidFire 80.5
C=C(Br)CN(C)C(C)(C)CO	none
N=C1/C(=C/c2cccs2)C(=O)N=C2SC(Cc3ccccc3)=NN12	none
S=c1nccc(-c2ccccc2)[nH]1	mcGAS RapidFire 74.4
CNc1nc(C)cc(N2CCC(=O)N(Cc3ccc(F)cc3)C(C(C)C)C2)n1 (stereo not drawn)	none
CCN(C(=O)Cn1nc(C)c(S(=O)(=O)N(C)C)c1C)c1ccc(F)cc1	none
CN(Cc1cc2cc(F)ccc2[nH]1)C(=O)c1ccccc1C1CCNC1 (stereo not drawn)	none
O=C(Nc1nnc(C2CC2)s1)c1cccs1	none
O=[N+]([O-])c1ccc(N2CCN(c3ncnc4[nH]ncc34)CC2)cc1	none
O=C(O)C1CC2(CCNCC2)CN1C(=O)C1(c2ccc(Cl)cc2)CCC1 (stereo not drawn)	none
Clc1cc2c(cc1CN1CCC3(CC1)OCCCO3)OCO2	none
Nc1cc(S(=O)(=O)N2CCCC2)ccc1OCC(F)(F)F	none
O=C(c1ccc(N2CCCNCC2)nc1)N(Cc1ccccc1)C[C@@H]1CCC[C@@H]1O	none
CC1C(=O)N(C)CCN1C(=O)Cc1ccc(N2CCNC2=O)cc1 (stereo not drawn)	none
O=S(=O)(O)CC(S)CS (stereo not drawn)	mcGAS RapidFire 86.7
O=C(NC1(c2ccc(F)cc2)CCCC1)c1cccs1	none
C=CCn1cc(CN2CCn3nc(-c4nc5ccccc5n4C)cc3C2)c(C)n1	mcGAS RapidFire 79.2
Cc1ccccc1CN1C(=O)C(C)Sc2ccccc21 (stereo not drawn)	none
Cc1cc(N2C(=O)c3oc4ccccc4c(=O)c3C2c2cccc(Cl)c2)no1 (stereo not drawn)	none
Cc1nn(C)cc1-c1csc(NCCc2ccccn2)n1	none
O=c1/c(=C/c2ccc([N+](=O)[O-])cc2)sc2nc3cc(Br)cnc3n12	mcGAS RapidFire 84.5
NC(=O)n1c(O)c(C(=O)c2cccs2)c2cc(Cl)ccc21	mcGAS RapidFire 69.7
Cc1c(CSC(C)C)cccc1NC(=O)N1CC[C@H](O)C1	none
CN(CCOc1ccccc1)C(=O)c1cc2ccccc2oc1=O	none
CCCCC(CC)CN1C(=O)C(O)=C(C(C)=O)C1c1ccc(O)c(OC)c1 (stereo not drawn)	none
NC(=O)c1c(NC(=O)CN2CCOCC2)sc2c1CCC2	none
Cc1nn(CC(=O)N2CCC(O)(CN(C)C)C2)c(=O)c2ccccc12 (stereo not drawn)	none
O=C1c2ccccc2C(=O)c2c1ccc(O)c2O	mcGAS RapidFire 84.5
O=C(c1cccc2ccccc12)c1nc2c(n1O)CCCC2	none
CN1CCN(C2=NC(C(=O)Nc3ccccc3)CC(=O)N2)CC1 (stereo not drawn)	mcGAS RapidFire 69.8
COc1ccc(-c2noc(-c3ccc(F)cc3)n2)cc1OC	none
Cc1cn2c3c(=O)n(CCN4CCOCC4)c(=O)n(C)c3nc2n1CC1CCCO1 (stereo not drawn)	none
CN=c1scc(-c2cc(Cl)ccc2Cl)n1N=Cc1ccc(O)cc1O	none
O=C1Nc2ccc(Br)cc2C1=c1sc2nc3ccccc3n2c1=O	none
CCOC(=O)CCC(=O)OC1C(OC2C(C)C(OC3CC(C)(OC)C(O)C(C)O3)C(C)C(=O)OC(CC)C(C)(O)C(O)C(C)C(=O)C(C)CC2(C)O)OC(C)CC1N(C)C (stereo not drawn)	mcGAS RapidFire 98.6
O=C1NC(=S)SC1=Cc1ccccc1Cl	none
Cn1c2ccccc2c2nn3c(SCc4ccccc4)nnc3nc21	none
O=C(c1cccs1)N1CCC(c2nc3cc(Cl)ccc3s2)CC1	none
O=C(Nc1ncc([N+](=O)[O-])s1)c1ccc(=O)n(Cc2ccc(F)cc2)c1	none
O=C1NC(=S)SC1=Cc1cc(O)c(O)c(Cl)c1	mcGAS RapidFire 97.4
CC1Oc2ccccc2N(Cc2ccccc2Cl)C1=O (stereo not drawn)	none
N#Cc1ccccc1NC(=O)c1n[nH]c([N+](=O)[O-])c1Br	mcGAS RapidFire 70.1
O=C(Cc1ccc(F)cc1)NCCOc1cc(N2CCCC2)ncn1	none
CN(C)C(=O)NS(=O)(=O)c1ccc(Cl)cc1	none
O=C(c1cccs1)c1cccs1	none
COCCN1CCN(C(=O)CCc2nnc(CCc3ccc(OC)cc3)o2)CC1	none
CCn1c(C)cc(O)c(C(c2cccs2)N2CCC(C)CC2)c1=O (stereo not drawn)	none
CC1Sc2ccc(-c3ccco3)cc2N(Cc2ccccc2Cl)C1=O (stereo not drawn)	mcGAS RapidFire 69.4
CCOC(=O)N(C)CC(=O)NCC1(c2cccc(Cl)c2)CCOCC1	none
Cc1c2cccn2cc[n+]1CC(=O)c1ccccc1	none
O=c1[nH]nc(C2CCN(C/C=C/c3ccco3)CC2)n1-c1ccccc1	none
O=C(Cc1ccc(-n2c(=O)[nH]c3ccsc3c2=O)cc1)NCc1ccccc1	none
COc1ncccc1NC(=O)NC1(c2ccc(Cl)cc2)CCC1	none
CCOc1ccc(C(=O)c2nc3c(n2O)CCCCC3)cc1OCC	none
Nc1ccc2c(c1N)C(=O)c1ccccc1C2=O	none
CCN(CC)CCNc1nc2c(F)cccc2s1	none
CCn1c(C)cc(O)c(C(c2ccc(SC)cc2)N2CCCCC2)c1=O (stereo not drawn)	none
Cc1ccsc1[C@@H]1CCN(C(=O)c2ccccc2-n2cccn2)C[C@H]1O	none
O=c1c2cc([N+](=O)[O-])ccc2nc2n1CCC2=Cc1ccccc1	none
N#CCC(=O)Nc1sc2c(c1C(N)=O)CCCC2	mcGAS RapidFire 91.0
O=C(COc1ccc(Cl)c2ccccc12)Nc1ncccc1O	mcGAS RapidFire 94.6
O=C(Nc1ncc([N+](=O)[O-])s1)c1cccs1	mcGAS RapidFire 85.8
CCOc1ccc2nc(NC(=O)CC)sc2c1	none
C=CCNC(=O)Cn1c(CO)cnc1SCc1cccc(F)c1	none
O=C(NCCCn1nc(-c2cccnc2)ccc1=O)c1cccc(C(F)(F)F)c1	none
CC1Sc2ccccc2N(Cc2ccccc2Cl)C1=O (stereo not drawn)	mcGAS RapidFire 69.3
CCOCCn1nc(C)cc1C(=O)N1C[C@@H]2[C@@H]3CC[C@@H](C3)[C@@H]2C1	none
CCn1c(C)cc(O)c(C(c2cccs2)N2CCCCC2)c1=O (stereo not drawn)	mcGAS RapidFire 62.5
CNC(=S)N(Cc1ccc(OC)cc1)C1CC(=O)N(c2ccc(F)cc2)C1=O (stereo not drawn)	none
FC(F)Oc1ccc(Br)cc1C=C1CCC=C1N1CCOCC1	none
CSc1cc(-c2csc(C(C)C)n2)ccc1NC(C)=O	none
COc1ncncc1NC(=O)N(C)CCc1cccs1	none
N#Cc1ccccc1NC(=O)C1=COCCO1	none
O=c1cc(-c2cc(O)c(O)c(O)c2)oc2cc(O)cc(O)c12	none
Cn1c(-c2ccc(CN3CCn4cncc4C3)o2)nc2ccccc21	none
Cc1nc(-c2ccc(Cl)cc2)nc(N2CCNCC2)c1Cc1ccccc1	none
O=C(C1CCN(c2nnc(N3CCCC3=O)s2)CC1)N1CCN(C2CCCCC2)CC1	none
COc1cc(C=C2SC(=S)NC2=O)cc(OC)c1OC	none
C(=C1CCC=C1N1CCOCC1)c1nc2ccccc2[nH]1	mcGAS RapidFire 77.4
COc1ccc(CCC(=O)N2CCN(Cc3nnc(C4CC4)o3)CC2)cc1	mcGAS RapidFire 93.6
O=c1oc2cc(OCc3cc(=O)n4ccsc4n3)ccc2c2c1CCCCC2	none
Cc1nc(NCCNC(=O)Nc2ccccc2Cl)cc(N(C)C)n1	none

Screening results from PubChem.
